In ChEMBL document CHEMBL4513216, “Probing the Open Global Health Chemical Diversity Library for Multistage-Active Starting Points for Next-Generation Antimalarials” (ACS Infect Dis, 2020):
Out of some 69,000 compounds screened, about 8,600 (12%) showed an effect of 50% or more. The sample holds strong results, similar compounds and a random draw of the others, so the mix is not that of the screen.

These molecules were tested on Plasmodium berghei (assay: Screen against P. berghei liver stage (PbLuc), transformed with Luciferase, at 10uM). Conditions: tested at 10 uM.
Type: functional, HepG2

SMILES	INHIBITION
O=c1[nH]c(N2CCN(C3CC3)CC2)nc2c1cnn2-c1ccccc1	24.7%
CSc1ccc(C(C(=O)O)N2CCOCC2)cc1 (stereo unspecified)	41.2%
OCCOc1ccc(NCc2cc(F)cc3cccnc23)cn1	-116%
COc1ncccc1CN1CCC2(CC1)CN(c1ccccn1)CCO2	41.8%
CN1CCC(N2CCC(CN(Cc3ccncc3)C3CCC3)CC2)CC1	53.8%
O=C(NC1CC1)C1CCN(c2cccc(C(F)(F)F)n2)CC1	86.8%
Cc1cc(C)cc(C(=O)N2CCCC3(CCCC(=O)N3C)C2)c1 (stereo unspecified)	-15.9%
CC(CNC(=O)c1cc(Cl)ccc1F)N1CCCC1 (stereo unspecified)	33.8%
O=C(c1csc(-c2ccc(C(F)(F)F)cc2)n1)N1CCCNCC1	62.1%
COCCn1cc2c(n1)C(CNCc1cccc(OC)c1)OCC2 (stereo unspecified)	17.4%
Cc1nccn1-c1ccc(=O)n(CCNC(=O)c2ccncc2)n1	10.5%
CCCNCc1cc2c(C)cc(C)cc2n2c(=O)n(C)nc12	33%
CN(Cc1cccc(F)c1)C(=O)CN1CCOC(Cn2cncn2)C1 (stereo unspecified)	37.9%
CCOc1cc(C(=O)N2CCCC(c3nc(C)c(C)s3)C2)ccn1 (stereo unspecified)	48.4%
COc1cccc(CC(=O)N2CCCC(c3nncn3C)C2)c1 (stereo unspecified)	-26.6%
CC(=O)NCC(=O)N1CCC2(CC1)NC(=O)CC2c1cnn(C)c1 (stereo unspecified)	43.1%

SMILES	INHIBITION
CC1(c2cc[nH]n2)CCN(C(=O)c2ccc(Cl)cc2)CC1	-2.09%
O=C1N(CCO)CCCC12CCN(Cc1nnc(C3CC3)o1)C2 (stereo unspecified)	61.1%
c1ccc(O[C@@H]2CC[C@H]3[C@H]2OCCN3Cc2ccsc2)nc1	20.9%
Cc1cnn(CC2CN(Cc3cccc(OCC(N)=O)c3)CCO2)c1 (stereo unspecified)	-2.4%
COCC(=O)NCc1cc(=O)n2c(n1)CN(Cc1cccs1)CCC2	25.8%
Cc1ccccc1C(O)c1ccncc1 (stereo unspecified)	1.95%
CN(C)Cc1cnc2n1CCN(C(=O)NC1CCCC1)CC2	43.8%
COCCCN1CCCN(C(C)c2nc(C3CC3)no2)CC1 (stereo unspecified)	54.9%
Cc1nc(CN2C[C@@H](CN3CCOCC3)[C@@H](CO)C2)c2ccccn12	63.7%
CSc1nc2ncc3c(=O)n(C)ccc3n2n1	-3.73%
Cc1cccc(N2CCC3(CCCN(C(=O)Cc4cccnc4)C3)C2)n1 (stereo unspecified)	17.5%
Cc1cc(C)n(CC2CCCCN2C(=O)c2ccc3[nH]nnc3c2)n1 (stereo unspecified)	20.9%
COC[C@@]12CC[C@@H](N3CCOCC3)C[C@H]1CCN(c1ncccc1C)C2	45.8%
CCOc1ccc(N2CCCN=C2NC(=O)c2cccc(OC)c2)cc1	54.9%
CN1C(=O)C[C@H]2[C@H]1CCN2Cc1cccc(C#N)c1	7.77%
